Assay results reported in ChEMBL document CHEMBL1157539, “Thousands of chemical starting points for antimalarial lead identification” (Nature, 2010).

Columns and labels:
Format in all cases: functional
[1] = system: Plasmodium falciparum; test: GSK_TCMDC: Inhibition of Plasmodium falciparum 3D7 in whole red blood cells, using parasite LDH activity as an index of growth. Test compounds present at 2uM
[2] = system: Plasmodium falciparum; test: GSK_TCMDC: Inhibition of Plasmodium falciparum Dd2 in whole red blood cells, using parasite LDH activity as an index of growth. Test compounds present at 2uM
[3] = system: HepG2; test: GSK_TCMDC: Percent inhibition of human HepG2 cell line. Test compounds present at 10uM.

SMILES	Inhibition [1] [%]	Inhibition [2] [%]	Inhibition [3] [%]
COc1ccc(CNc2cc(C)nc3sc4c(c23)CCC2(C4)OCCO2)cc1	96	2	4
Cc1ccccc1OCCCN1CCN(CC(c2ccc(F)cc2)N2CCN(C(C)C)CC2)CC1.Cl (stereo unspecified)	99	64	20
COc1ccc2nccc(NC(=O)CNCc3ccc(-c4ccccc4)cc3)c2c1	100	35	11
N#Cc1c(-c2ccccc2)cn2c1[nH]c(=O)c1ccccc12	92	95	0
COc1cc(SC)c(Br)cc1-c1nc2ccncc2[nH]1	91	9	5
Cc1cc(C(F)(F)F)cc(-n2ncc(-c3ccc(C(=O)NCCNCc4ccccc4)cc3)c2N)n1.O=C(O)C(F)(F)F	91	9	98
O=C1SC(S)=NC1=CNCCCCCCO	91	1	7
C=CCn1c(Sc2ccc(C#N)c([N+](=O)[O-])c2)nnc1-c1cccc(Cl)c1	97	54	41
COc1cc(C(=O)Nc2nc3ccccc3[nH]2)ccc1OCC(=O)Nc1cccc(C(F)(F)F)c1	100	33	33
COc1ccc2nc3cc(Cl)ccc3c(NCCN(C)C)c2c1	100	100	4
COc1ccc2ncc(F)c(CCN3CC4CCCC4(CNCc4ccc5c(n4)NC(=O)CS5)C3)c2n1.Cl (stereo unspecified)	87	28	18
COc1ccc(C2=[N+]([O-])c3ccccc3C2=O)cc1	93	61	2
COc1ccc(CCNCCCCCNCCCc2ccc(Cl)cc2)cc1OC.Cl	100	2	24
O=C(Nc1cccc(-c2ccc(-c3nc4cc(F)ccc4[nH]3)cc2)c1)Nc1ccc(Cl)c(Cl)c1	100	49	79
CC(C)(C)c1ccc(CN2CCC(NC(=O)c3ccc(-c4ccccc4Cl)s3)CC2)cc1.O=C(O)C(F)(F)F	84	29	36
COc1ccc2ccccc2c1CCCCN1CCN(CC(c2ccc(F)cc2)N2CCC(N3CCCC3)CC2)CC1.O=C(O)C(F)(F)F (stereo unspecified)	99	73	74

SMILES	Inhibition [1] [%]	Inhibition [2] [%]	Inhibition [3] [%]
O=C(NCCCCN1CCC(c2ccc3c(c2OCC2CC2)CCCC3)CC1)c1ccc(NC(=O)c2ccc(Cl)cc2)cc1	100	93	23
CON(C)C(=O)[C@@H](CCCCNC(=O)OCc1ccccc1)NC(=O)OC(C)(C)C	98	0	5
[O-][S+]1c2ccccc2Sc2ccccc21	99	0	48
O=C(Nc1cccc([N+](=O)[O-])c1)N(Cc1ccc(Cl)c(Cl)c1)C1CCNCC1	99	0	17
COc1cc(NC(=O)c2cc([N+](=O)[O-])ccc2NC(=O)CNC2CCCC(C)C2C)cc(OC)c1 (stereo unspecified)	97	80	21
CNC(=O)c1ccccc1Nc1nc(Nc2cccnc2)ncc1C.Cl	93	90	17
COc1ccc(Nc2ncc3c(-c4cccc(NC(=O)c5ccccc5)c4)c[nH]c3n2)cc1OC	100	95	54
COc1cc(C(=O)NC2CCN(Cc3ccccc3)CC2)ccc1-c1nc2cc(Cl)c(C)cc2[nH]1	99	97	0
CCCN1CCN(c2cc(S(=O)(=O)Nc3ccc(C(=O)NCc4cccc(C(F)(F)F)c4)cc3)ccc2OC)CC1.O=C(O)C(F)(F)F	92	8	27
CN1C(C)(C)CC(NC(=O)c2ccc(-c3nc4cc(Cl)c(Cl)cc4[nH]3)cc2)CC1(C)C	98	97	8
OC(CN(Cc1ccccc1)Cc1ccccc1)Cn1c2ccc(Cl)cc2c2cc(Cl)ccc21 (stereo unspecified)	89	95	5
CN1CCC(NCc2ccc(-c3ccc(S(=O)(=O)NCc4ccccc4)cc3)cc2)CC1.O=C(O)C(F)(F)F	99	51	40
CCc1ccc(CN2CCC(CNC(=O)c3cc(-c4cccc(C(F)(F)F)c4)cs3)C2)cc1.O=C(O)C(F)(F)F (stereo unspecified)	97	48	45
CCC(=O)N1CCc2cc(Br)cc(S(=O)(=O)N3CC(C)CC(C)C3)c21 (stereo unspecified)	85	84	5
Cc1ccccc1-c1cc(=O)c2cc(NC(=O)c3cccs3)ccc2o1	96	95	22
Cc1cccc2nc(-c3cccc(-c4cccc(NC(=O)c5ccncc5)c4)c3)[nH]c12	100	78	22
